Results reported in PubChem BioAssay AID720600 (Broad Institute, 2013).
Measured potencies and affinities stand elsewhere. Inconclusive results are not listed. Activity calls are given as the source filed them.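 How the source made its calls: active means compound whose half-maximal dose for viability loss stays within twice the top tested dose at all three treatment times; inconclusive means treatment times disagree in their calls; inactive means inactive at every treatment time.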

Test: SNB-19 glioblastoma cell viability loss, dose response, HRAS target identification, Alamar Blue fluorescence, 8/24/48 h, dry powder (AID 720600)

| SMILES | outcome |
| --- | --- |
| CCC(=O)N(c1ccc(OC)c(Cl)c1)C(C(=O)NCCc1ccccc1)c1cccs1 (configuration not stated) | inactive |
| Cc1onc(C(=O)N2CCN(C(c3ccncc3)c3ccncc3)CC2)c1[N+](=O)[O-] | inactive |
